# Source: PubChem (several laboratories)
# Rows were chosen to be rich in hits. Some 1.4% of all compounds tested hit in one or more screens of this group.
# Sa RN4220 lethal = kills Staphylococcus aureus RN4220; S. aureus RN4220 growth, OD600, 16 h; inhibition, % (no concentration beside the values); 330,000 compounds, 0.33% hits; AID 1259311; in the data active means inhibition above about 85%;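 further: plate controls were untreated cells for no effect and reference antibiotic for full effect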
# CCHF vOTU inh-1 = CCHFV vOTU protease inhibition. Pep-AMC fluorescence. 370,000 compounds, 0.55% hits. inhibition, % at 11.5 µM. AID 651958; further: 0% = vehicle wells with enzyme and 100% = no enzyme wells
# Mtb hypoxia rep = inhibitors of hypoxia-regulated fluorescent reporter in Mycobacterium tuberculosis. M. tuberculosis hypoxia-regulated fluorescent reporter, fluorescence. fluorescence inhibition, % (concentration not given with the values). 300,000 compounds, 0.1% hits; in the data active means fluorescence inhibition mostly above about 23%, no sharp cut-off; inactive means mostly below about 17%
# PriA SSB inh = K. pneumoniae PriA-SSBct interaction inhibition; AlphaScreen SSBct-PriA binding, biotinylated peptide; inhibition, % at 33 µM; 430,000 compounds, 0.6% hits; AID 1272365; in the data active means inhibition mostly above about 37%, no sharp cut-off; inactive means mostly below about 20%;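 further: plate controls were negative control peptide for no effect and reference peptide for full effect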
# ugtP null kill = kills S. aureus RN4220 lacking UgtP; growth inhibition, % (test concentration not listed); 330,000 compounds, 0.54% hits; S. aureus RN4220 ugtP deletion, OD600 growth, 16 h; in the data active means growth inhibition above about 68%;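 further: plate controls were untreated wells for no effect and antibiotic for full effect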
# CCHF vOTU inh-2 = confirmation of CCHF virus vOTU protease inhibitors | shares compounds with CCHF vOTU inh-1 | AID 686976 | 1,900 compounds, 17% hits | Recombinant CCHFV vOTU, Pep-AMC fluorescence | inhibition, % at 11.5 µM
# The depositor's hits bear a star; . = no result given. Unless noted, no stated cut-off is given here; in the data, active means inhibition above about 30%; inactive means the rest.
SMILES,Sa RN4220 lethal,CCHF vOTU inh-1,Mtb hypoxia rep,PriA SSB inh,ugtP null kill,CCHF vOTU inh-2
Cc1nc2c(nc1C)C(=O)c1ccccc1C2=O,.,31.7*,.,3.2,.,21.1
Oc1ccc(N=Cc2ccc(OCc3ccccc3)cc2)cc1,4.8,93.6*,7.2,-12.3,12.0,66.6*
CC(C)OC(=O)CSc1nc2cccnc2n1-c1ccc(F)cc1,3.2,30.9*,16.3,-2.3,12.1,-8.7
O=C(NCc1ccccc1)C(=O)c1cn(CC(=O)N2CCOCC2)c2ccccc12,-0.6,34.6*,7.6,-33.0,1.5,-9.2
Cc1cc(CNC(=O)Cc2c(F)cccc2Cl)c(C)o1,.,.,.,-13.0,.,.
CC1(C)Cc2ccccc2C(/C(=N\Nc2cccc(Cl)c2)C(N)=O)=N1,.,2.6,.,.,.,.
CC(=O)c1c(C)[nH]c(C(=O)OCC(=O)NNC(=O)c2ccc([N+](=O)[O-])cc2)c1C,5.7,35.3*,4.9,-4.9,4.3,-11.6
COc1ccccc1NC(=S)N/N=C1\CC(C)(C)Oc2ccc(O)cc21,.,0.4,.,.,.,.
O=[N+]([O-])c1ccc(-c2cnc(SC(c3ccccc3)c3ccccc3)[nH]2)cc1,49.2,-1.9,1.4,31.7,24.4,.
CC(C)(C)CC(C)(C)NC(=O)Nc1cccc([N+](=O)[O-])c1,1.5,38.9*,2.4,-9.0,-8.1,-12.4
COc1ccc(C(O)=C2C(=O)C(=O)N(CCCN(C)C)C2c2ccccc2F)cc1Cl (centres undefined),.,.,.,-10.0,.,.
COc1ccc(OCC(=O)NC(=S)Nc2ccc3c4c(cccc24)CC3)cc1,-4.0,29.9*,-8.1,-4.1,5.3,2.3
CC1CN(C(C)CO)C(=O)c2cc(NC(=O)C3CCCCC3)ccc2OC1CN(C)C(=O)Nc1ccc2c(c1)OCO2 (centres undefined),-1.3,.,-7.3,.,-12.1,.
O=C(COC(=O)C1CCN(c2ccc(C(F)(F)F)cn2)CC1)NCc1ccccc1,3.5,35.1*,-4.6,-30.2,2.9,-1.8
O=[N+]([O-])c1ccccc1-c1ccc(C(=S)N2CCCCC2)o1,13.3,9.8,16.3,-6.0,9.2,.
CC1(Cc2ccccc2OC(F)(F)F)C(=O)Nc2ccc(-c3ccsc3)cc21 (centres undefined),.,34.5*,.,.,.,-9.9
CC(NS(=O)(=O)c1c(N)n(C)c(=O)n(C)c1=O)c1ccccc1 (centres undefined),-0.3,30.4*,5.0,5.1,3.9,-15.4
O=C1OC(Nc2cc(Br)cc3cccnc23)c2ccccc21 (centres undefined),34.3,111.4*,5.4,74.0*,-8.8,99.8*
O=C(N/N=C/c1cc(Br)ccc1O)c1cccc(N2CCCC2=O)c1,.,31.6*,.,.,.,-15.0
O=C(Nc1nc(-c2ccccc2)c(-c2ccccc2)s1)c1ccc(Br)s1,.,.,.,-3.0,.,.
COC(=O)c1ccc(C(=O)OC)c(NC(=O)N2c3ccccc3Sc3ccccc32)c1,5.6,-4.9,-2.3,-9.9,2.1,.
C=CCn1c(COc2ccc(F)cc2)nnc1SCC(=O)c1c[nH]c2c(CC)cccc12,1.3,36.7*,-6.5,-7.8,-2.8,3.0
COc1ccc(Cl)c2sc(N(CCN(C)C)C(=O)Cc3ccccc3)nc12,.,.,.,12.0,.,.
COC(=O)c1ccc(-c2nc3cc(Cl)c(N)cc3s2)cc1,-0.6,42.9*,.,-6.8,1.3,-4.6
COc1cc(C)ccc1Oc1nc(-c2ccccc2O)nc2ccccc12,-4.2,31.8*,-14.8,0.1,3.0,-0.8
SMILES,Sa RN4220 lethal,CCHF vOTU inh-1,Mtb hypoxia rep,PriA SSB inh,ugtP null kill,CCHF vOTU inh-2
CN=C(Nc1ccc(Cl)cc1)c1ccc(C(F)(F)F)cc1,1.0,35.8*,2.0,-4.6,-4.8,-4.7
COCC(=O)OC1CCn2c1nc1c2C(=O)C(C)=C(NC(C)=O)C1=O (centres undefined),.,99.8*,.,-0.5,.,99.7*
CS(=O)(=O)Cc1ccc(C(=O)Nc2nc(-c3ccccn3)cs2)cc1,.,.,.,16.9,.,.
CN1CCN(S(=O)(=O)c2cccc(C(=O)N(Cc3nnc(-c4ccc(Cl)cc4)o3)C3CC3)c2)CC1,4.4,34.1*,4.0,2.7,4.9,-13.3
Cc1cc(NS(=O)(=O)c2ccc(NC(=O)COc3c(C)cc(Br)cc3C)cc2)no1,21.1,30.9*,-5.8,7.5,8.8,-10.7
CCCCCCCCC(=O)NC(NC(=S)N1CCOCC1)C(Cl)(Cl)Cl (centres undefined),-2.7,35.6*,7.4,-1.1,-33.6,-6.2
CC(=O)N1CCN(C2CC2)C[C@@H]1Cc1ccccc1,.,.,.,-8.0,.,.
